# IDE cell activ – activators of human insulin-degrading enzyme in cells | HEK cells, FAbeta-B cleavage, fluorescence polarization; 0% vehicle, 100% cell-free pure enzyme wells | activation, % at 5.96 µM | 340,000 compounds, 0.073% hits | AID 493087;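 active = activation above the mean of all tested compounds plus 3 SD, set per screening campaign, cut at about 17% in these data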
# HDAC3 inh – blocks human histone deacetylase 3; 320,000 compounds, 0.15% hits; inhibition, % at 8.3 µM; O15379; AID 2718; recombinant HDAC3, fluorogenic peptide/trypsin coupled, fluorescence; in the data active = inhibition above about 26%, passing the limit was not always enough; inconclusive = no clear call, values can overlap the other calls
# Target sequence (O15379 whole entry, looked up): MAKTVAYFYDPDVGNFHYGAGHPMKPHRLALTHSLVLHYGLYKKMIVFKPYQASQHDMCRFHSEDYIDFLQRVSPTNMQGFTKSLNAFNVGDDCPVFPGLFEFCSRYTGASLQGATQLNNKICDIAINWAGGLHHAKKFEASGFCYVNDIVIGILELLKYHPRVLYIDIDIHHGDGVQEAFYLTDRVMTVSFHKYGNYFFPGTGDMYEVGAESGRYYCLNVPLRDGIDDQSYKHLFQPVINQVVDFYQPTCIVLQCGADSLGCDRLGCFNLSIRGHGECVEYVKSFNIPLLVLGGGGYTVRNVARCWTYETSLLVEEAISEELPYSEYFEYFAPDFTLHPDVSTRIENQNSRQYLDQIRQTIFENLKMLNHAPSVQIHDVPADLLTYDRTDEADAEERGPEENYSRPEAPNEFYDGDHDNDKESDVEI
# IDE cell inh – inhibits human insulin-degrading enzyme in HEK cells; AID 434962; inhibition, % at 5.59 µM; P14735; FAbetaB cleavage, fluorescence polarization; 320,000 compounds, 0.41% hits;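 active = percent inhibition above the average of all tested compounds plus 3 SD, set per screening campaign, cut at about 16% in these data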;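 note: IDE supplied by intact live HEK cells; FP after avidin binding of uncleaved biotin substrate so inhibition keeps polarization high; 0% = DMSO wells and 100% = 60 µM reference IDE inhibitor Ii1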
# LANA-H2B inh – blocks KSHV LANA binding to histone H2A/H2B; Q9QR71; cell-free LANA-H2A/H2B peptide, fluorescence polarization; inhibition, % (concentration not given with the values); 320,000 compounds, 0.6% hits; AID 2629; in the data active = inhibition mostly above about 10%, no sharp cut-off; inactive = mostly below about 6.7%
# IDE inh confirm – confirmation of human insulin-degrading enzyme inhibitors in cells; HEK cells, FAbetaB cleavage, fluorescence polarization; 1,200 compounds, 51% hits; inhibition, % at 5.59 µM; AID 435028; shares compounds with IDE cell inh;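 active = mean inhibition across triplicate wells above the cutoff set by the earlier primary insulin-degrading enzyme screen, cut at about 16% in these data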;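 note: 0% = DMSO wells and 100% = 60 µM reference IDE inhibitor Ii1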
# HEK293 tox – kills HEK cells in IDE inhibitor counter-screen; HEK293 cytotoxicity, ATP luminescence; AID 449730; 1,200 compounds, 28% hits; inhibition, % at 5.59 µM; shares compounds with IDE cell inh; in the data active = inhibition above about 22%;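 note: 0% = vehicle wells and 100% = reference cytotoxic drug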
# * = called active by the depositor; u = inconclusive; x = not tested or not shown. Shown are actives, neighbours in structure and some others; about 1.1% of the full set was active somewhere.
SMILES,IDE cell activ,HDAC3 inh,IDE cell inh,LANA-H2B inh,IDE inh confirm,HEK293 tox
COC(=O)C1=C(C)N(c2ccc(C)cc2)/C(=C/c2cccs2)C1=O,1,-2,-5,-2,x,x
Fc1ccc2[nH]c3c(NCc4ccccc4)ncnc3c2c1,-24,-10,88*,-3,67*,59*
CCCCn1nnc(NC(=O)c2cc3ccccc3o2)n1,-1,2,-3,2,x,x
COc1ccc(C(C(=O)NCCC(C)C)N(CCO)C(=O)c2snc(C(N)=O)c2N)cc1OC (stereo not drawn),4,-2,5,2,x,x
COC(=O)C1=C(C)N(CC2CC2)C(=NCc2cccc(C(F)(F)F)c2)N[C@H]1c1ccccc1,2,-4,0,-5,x,x
CCN(CC)c1ccc(/C=C(\C#N)C(=O)c2ccc(Br)cc2)cc1,-176,-2,68*,-15,51*,21
O=C1CC(c2ccco2)CC2=C1C=Nc1ccccc1N2 (stereo not drawn),-1,6,8,9,x,x
CC(C)c1cc(C(=O)Nc2cc(Br)ccc2O)no1,4,1,1,-1,x,x
O=S(=O)(N/N=C1/CCCc2ccccc21)c1ccc(Br)cc1,-7,24,5,3,x,x
CC(=O)Nc1ccc(NC(=O)CCSCCc2ccccn2)cc1,7,7,-3,-2,x,x
COC(=O)C1=C(C)N(c2ccc(F)cc2)/C(=C/c2ccc(O)cc2)C1=O,-40,-9,20*,2,76*,12
CCC(Oc1ccc(Br)cc1Cl)C(=O)Nc1nnc(C2CC2)s1 (stereo not drawn),-2,-8,1,5,x,x
Cc1ccc2c(c1)c1ncnc(N3CCOCC3)c1n2C,-24,-54,17*,-2,12,10
COc1ccc2c(c1)[n+](=O)c(C(C)=O)c(C)n2[O-],3,5,4,1,x,x
CCN1C(=O)/C(=C/C=C2/Sc3ccccc3N2CCO)SC1=S,-17,9,20*,-4,19*,20
CCn1cc(C(=O)OCC(=O)c2ccccc2)c(=O)c2ccc(C)nc21,2,x,x,x,x,x
Cc1cc(OCC(=O)Nc2ccc(Br)cc2)cc2c1C(=O)CC(C)(C)O2,x,-1,17*,1,0,22
CC(=O)N/N=C/c1cc(C)n(-c2ccc(Br)cc2)c1C,-3,1,-2,-1,x,x
COc1ccc(C2c3c(ncn(CCN4CCOCC4)c3=N)Oc3ccc4ccccc4c32)cc1 (stereo not drawn),9,3,1,0,x,x
CCN(CC)c1ccc(/C=C(\C#N)C(N)=S)cc1,-101,-5,22*,18,13,11
CCOC(=O)c1cnc2ccccc2c1NCCO,5,4,-1,16*,x,x
CC(Oc1cccc(Cl)c1)c1ccnc2nc(/N=C/N(C)C)nn12 (stereo not drawn),7,-4,4,112*,x,x
N#Cc1ccc(NC(=O)COC(=O)CCc2nc3ccccc3c(=O)[nH]2)cc1,12,x,-2,3,x,x
Cc1ccc(NC(=O)CN(C)C(=O)/C=C/c2cccs2)cc1,-2,6,0,2,x,x
CCOC(=O)C1CCCN(C2=NC(=O)/C(=C/c3ccc(O)c(OC)c3)S2)C1 (stereo not drawn),-28,-4,25*,-4,75*,15
SMILES,IDE cell activ,HDAC3 inh,IDE cell inh,LANA-H2B inh,IDE inh confirm,HEK293 tox
Cc1ccccc1NC(=O)COC(=O)C1CC2CCCC(C1)C2=O (stereo not drawn),3,1,-2,2,x,x
Cc1ccc(Nc2cnn(C34CC5CC(CC(CC(=O)O)(C5)C3)C4)c(=O)c2Cl)cc1C,-24,8,32*,-6,25*,9
CC(C)CNC(=O)c1ccccc1NC(=O)Nc1ccccc1,2,-7,2,-1,x,x
COc1cc(/C=N/Nc2nc3ccccc3[nH]2)cc(OC)c1O,-1,17,18*,5,1,24*
COc1ccc(Br)cc1/C=N/NC(=O)CNC(=O)C1COc2ccccc2O1 (stereo not drawn),-22,-10,30*,2,23*,2
Clc1ccc2[nH]c3c(NCCCN4CCOCC4)ncnc3c2c1,-9,-2,42*,-3,17*,21
C=CCn1c(SCC(=O)N2CCc3ccccc3C2)nc2sc(CC)cc2c1=O,-2,5,17*,4,7,12
O=C(NCCS(=O)(=O)c1ccc(Br)cc1)c1ccc(Cl)cc1Cl,4,-2,4,-5,x,x
O=c1c(O)c(-c2cccs2)oc2ccc(Cl)cc12,24*,-5,70*,2,26*,9
CC(=O)N1CCN(CC(=O)Nc2ccccc2Sc2ccccc2)CC1,6,-13,-3,2,x,x
O=C(Nn1c(C2CCCCC2)nc2ccccc2c1=O)c1ccc([N+](=O)[O-])cc1,4,2,2,0,x,x
c1ccc(C[n+]2csc3ccccc32)cc1,-38,8,26*,0,11,10
CC1(C)CC(=O)C2=C(C1)N(c1ccc(F)cc1)C(=O)C2(O)C(F)(F)F (stereo not drawn),-3,1,2,-1,x,x
Cc1ccc(NC(=O)C(C)Sc2nnc(-c3cccnc3)n2-c2ccccc2)cc1 (stereo not drawn),-31,11,23*,3,9,12
CC1(C)CC(=O)C2=C(C1)N(c1ccccc1)C(=O)C2(O)C(F)(F)F (stereo not drawn),3,3,16*,-1,2,7
N#C/C(=C/N1CCOCC1)c1ccccc1,4,3,-1,-2,x,x
CCOc1ccc(Nc2ccnc3cc(Cl)ccc23)cc1,-16,7,17*,3,15,36*
CCOC(=O)CN(C(=O)CSc1nnc(COc2ccc(OC)cc2)n1C)c1ccccc1,-1,-7,2,0,x,x
Cc1nc(-c2ccc(NC(=O)c3ccco3)cc2)cs1,2,8,-1,5,x,x
Cc1ccn2cc(-c3ccc(NC(=O)c4ccco4)cc3)nc2c1,-1,5,18*,-1,5,21
C/C(=N/NC(=O)c1ccncc1)c1cc2ccc(O)cc2oc1=O,-17,-57,21*,87*,26*,7
COc1ccc2[nH]c3c(NCc4ccco4)ncnc3c2c1,x,-15,38*,0,18*,15
CCOc1cccc(C(=O)Nc2nc(-c3ccc(S(=O)(=O)N4CCOCC4)cc3)cs2)c1,-16,7,23*,3,9,38*
COc1cc(/C=C/c2nc3ccccc3c(=O)[nH]2)cc(Cl)c1O,-75,2,27*,2,100*,6
O=C(COc1cc2oc(=O)c3c(c2cc1Cl)CCC3)NCCCn1ccnc1,-1,9,3,2,x,x
Cc1ccc(C)c(N2CCN(C(=O)c3cc4ccccn4n3)CC2)c1,6,6,-3,30*,x,x

# High-throughput results as filed in PubChem.
